Cycloheximide cs = affects cycloheximide protein synthesis inhibition readout, counter-screen; cell reporter, cycloheximide protein synthesis inhibition counterscreen; max response, %; hit rate 12% among 300,000; in the data active = max response mostly above about 13%, no sharp cut-off; inactive = mostly below about 14%; note: read at 38.3 µM for the half of the compounds with a filed dose; 0% is about no effect
LmPK inhibitor = LmPK (Leishmania mexicana) enzyme inhibition; Potency, µM (doses to about 57.5 µM), for inactives: top-dose activity change, negative = inhibition, actives largely listed as inhibitors; hit rate 0.37% among 290,000; AID 1721; purified LmPK, Kinase-Glo ATP luminescence, 1 h; Q27686; active = well fitted curve in the direction sought with a large enough effect; inconclusive = small, poorly fitted or top-dose-only effect, or another doubt; inactive = no such curve, though single readings can be large; an effect the other way counts as inactive or inconclusive; note: potency is the fitted concentration of half-maximal effect; % is set by controls: 0 for no effect and ±100 for the full control effect
Target sequence (Q27686 whole entry, looked up): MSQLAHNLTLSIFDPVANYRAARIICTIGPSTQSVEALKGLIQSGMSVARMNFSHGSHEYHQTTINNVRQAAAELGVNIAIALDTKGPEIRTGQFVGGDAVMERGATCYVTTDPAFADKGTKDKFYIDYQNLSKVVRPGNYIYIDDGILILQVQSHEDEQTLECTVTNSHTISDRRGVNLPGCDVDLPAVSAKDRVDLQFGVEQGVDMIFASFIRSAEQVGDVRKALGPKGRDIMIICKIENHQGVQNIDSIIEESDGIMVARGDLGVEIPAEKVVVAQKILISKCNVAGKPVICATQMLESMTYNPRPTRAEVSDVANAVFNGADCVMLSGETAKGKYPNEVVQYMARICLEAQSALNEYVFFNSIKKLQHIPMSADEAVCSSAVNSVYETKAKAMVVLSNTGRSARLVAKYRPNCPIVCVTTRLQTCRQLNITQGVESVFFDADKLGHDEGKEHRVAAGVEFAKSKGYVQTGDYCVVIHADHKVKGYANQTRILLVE
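0.1 nM LmPK, 0.5 mM PEP, 0.1 mM ADP; 50 mM imidazole pH 7.2, 7 mM MgCl2, 50 mM KCl; 1 h RT. Kinase-Glo luminescence readout, normalized to no-enzyme (full inhibition) and uninhibited wells.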
Shiga toxin inh = blocks Shiga toxin action in Vero cells; AID 2315; inhibition, % at 38.7 µM; Vero cells, Shiga toxin protein synthesis inhibition reporter; hit rate 9.2% among 290,000; in the data active = inhibition mostly above about 28%, no sharp cut-off; inactive = mostly below about 43%; note: 0% is about no effect
SARS PLP yeast = SARS-CoV PLP inhibition in yeast. S. cerevisiae expressing SARS-CoV PLpro, growth rescue. Potency, µM (series often up to 32.9 µM), for the others: at the highest dose activity, positive = growth rescue, hits mostly activators. hit rate 0.19% among 330,000; note: potency is the fitted concentration of half-maximal effect; 0% is about no effect; nearly all actives have a fitted effect of over 55% in size
NS1 inh = inhibitors of influenza NS1 protein function. Potency, µM (top dose mostly 46.1 µM), without a hit: at the highest dose activity, positive = more growth. hit rate 0.4% among 270,000; note: potency is the fitted concentration of half-maximal effect; actives are rising curves; nearly all actives have a fitted effect of over 50% in size
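In this qHTS, NS1 from influenza A is expressed in budding yeast, where it slows growth. Cells are switched from glucose to 2% galactose medium (pH 6.0, -URA), treated with compound, and growth recovery is read at OD600.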
Tb PYK inh = inhibitors of Trypanosoma brucei pyruvate kinase; Q57TT1; TbPYK enzyme, Kinase-Glo Plus ATP luminescence, 45 min; Potency, µM (doses to about 76.8 µM), inactives show top-dose activity, negative = inhibition, hits mostly inhibitors; hit rate 0.12% among 410,000; AID 624173; active = well fitted curve in the direction sought with a large enough effect; inconclusive = small, poorly fitted or top-dose-only effect, or another doubt; inactive = no such curve, though single readings can be large; an effect the other way counts as inactive or inconclusive; note: potency is the fitted concentration of half-maximal effect; % is set by controls: 0 for no effect and ±100 for the full control effect; nearly all actives have a fitted effect of over 50% in size
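Quantitative HTS: titrated library compounds versus trypanosomal pyruvate kinase in TEA buffer (pH 7.2) containing KCl, MgCl2, BSA and Tween-20. Reactions were initiated with ADP, 130 uM final. Kinase-Glo Plus luminescence was read after 45 min at RT.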
The depositor's hits bear a star; ? = inconclusive; · = not tested or not shown; [ ] = another dose, or the depositor's remark. This excerpt belongs to a sample that is enriched for hits. Unless noted, calls come from the whole dose curve.

SMILES	Cycloheximide cs	LmPK inhibitor	Shiga toxin inh	SARS PLP yeast	NS1 inh	Tb PYK inh
CC(=O)Nc1ccc(NC(=O)Oc2ccccc2)cc1	10	-13%	-3	-1%	2%	-5%
Cc1cccc(/C=N/Nc2nncc3ccccc23)c1	24*	?	47*	-7%	·	-13%
COc1cc(C(=O)n2nc(-c3ccco3)nc2NCc2ccc(Cl)cc2)cc(OC)c1OC	·	·	·	·	·	-8%
O=c1n2c(c(O)n1C1CCCCC1)C(c1ccccc1)=Nc1ccccc1C2	·	·	·	·	·	4%
O=C(Cc1cccs1)Nc1nc2c(s1)CCCC2	54*	-8%	132*	-21%	-32%	-22%
COc1cc(NC(=O)c2cc3cc4cc(OC)ccc4nc3o2)cc(OC)c1	·	·	·	·	·	6%
CCN(CC)c1ccc(-c2nn3c(-c4ccccc4OC)nnc3s2)cc1	-1	6%	18	-18%	-69%	-9%
Cc1ccc(N=Nc2cc(C)ccc2N)cc1	38*	14µM*	50*	0%	-7%	-22%
O=C(OCc1cnc(Cl)s1)c1ccccc1Cl	16*	-2%	22	6%	-30%	1%
CCn1c(C)nc2cc(C(=O)OCCC(F)(F)F)ccc21	29*	-3%	86*	-23%	-167%	-5%
N#CCC(=O)N/N=C\c1cc(Br)ccc1OC/C=C/c1ccccc1	26*	-3%	98*	1%	?	-2%
CC1CCN(C(=O)c2cnn(-c3cccc(Cl)c3)c2C2CCN(C(=O)OC(C)(C)C)CC2)CC1	·	·	·	·	·	1%
O=S(=O)(c1ccc2c(c1)OCCO2)N1CCN(S(=O)(=O)c2ccc3c(c2)OCCO3)CC1	-6	·	-4	1%	·	·
COCc1[nH][nH]c(=O)c1C=Nc1ccc(Oc2ccccc2)cc1	-1	0%	-4	1%[6.58 µM]	1%	-4%
Cc1ccc(-c2nc(-c3cccnc3)no2)c(C)c1	36*	-5%	108*	-5%	-67%	-5%
Nc1nc(-c2ccccc2)cs1	29*	4%	35*	2%	-7%	3%
O=c1oc2ccccc2cc1-c1nc2ccccc2o1	38*	?	71*	-3%	-44%	-5%
CN(C)/N=C/c1c(O)ccc2ccccc12	11	0%	2	0%	-63%	-7%
CCCCN(C)C(=O)c1cc2cc3ccc(OC)cc3nc2o1	29*	-4%	79*	-1%	-14%	-14%
O=S(=O)(c1ccc2c(c1)OCCO2)N1CCN(S(=O)(=O)c2ccc3nc(Cl)c(Cl)nc3c2)CC1	27*	·	18	·	·	·
COc1cccc(NC(=O)CSc2nc3scc(C)c3c(=O)[nH]2)c1	-5	-2%	-5	0%	1%	2%
c1coc(-c2nnc3sc(Cc4cccs4)nn23)c1	12	0%	30	-6%	-6%	?
CN1CCN(Cc2ccc(-c3ccc(Cl)cc3)o2)CC1	26*	8%	67	-6%	0%	1%
C=CCn1c(=O)/c(=C2/Sc3cc(OC)ccc3N2C)s/c1=C1\C(=O)N(CC)C(=S)N1C	21*	-15%	53*	-1%	-1%	·
CCN(CC)S(=O)(=O)c1ccc(O)c(C(=O)OCC(=O)NC23CC4CC(CC(C4)C2)C3)c1	·	·	·	-16%	·	3%
SMILES	Cycloheximide cs	LmPK inhibitor	Shiga toxin inh	SARS PLP yeast	NS1 inh	Tb PYK inh
COc1ccc(C(=O)NCC(=O)OCC(=O)c2c(C)[nH]c3ccccc23)cc1OC	·	·	·	3%	·	0%
Cc1ccc(S(=O)(=O)CNC(=S)c2cccc(Cl)c2)cc1	-5	2%	-11	-10%	-35%	-4%
CCOc1ccccc1/C=C/c1nc2ccccc2[nH]c1=O	13*	-1%	17	7%	-12%	-13%
COC(=O)c1ccc(NC(=O)C(C)N2Cc3ccccc3C2=O)cc1 (configuration not stated)	·	·	·	·	·	-2%
CCc1ccc(OC(=O)Nc2ccccc2)cc1	13*	-6%	13	-7%	-1%	3%
O=Cc1ccc(N2N=C(c3ccccc3)CC2c2ccccc2)cc1 (configuration not stated)	9	-1%	12	-2%	15%	0%
COc1ccc(NS(=O)(=O)c2ccc(NC(=O)C(CCSC)NC(N)=O)cc2)cc1 (configuration not stated)	-1	0%	17	1%	3%	-3%
CC(=O)c1cccc(N=Cc2c(O)ccc3ccccc23)c1	2	1%	-3	-5%	-2%	1%

Screening results: PubChem, National Center for Advancing Translational Sciences (NCATS)
